# Assay results taken from publication PMC12864922, “TDP-43 directly inhibits mRNA accumulation in neurites through modulation of mRNA stability”.
# Whole data set: some 9,900 sequences, median “r (bound/input frequency ratio)” near 0.7, cut for the highest 2% near 6.5. For the sample, the highest values were picked, then their nearest neighbours and some sequences at random.
# B1: ENSMUSG00000032194.167|Kank2 (ssRNA)
# RNA: GGGAGUUCUACAGUCCGACGAUCGCUUCGAUAUCCGCAUGCUAAGAGUAAACAGAGACUGUGAUACUGACCAAGUACAGGCGCUCGCUAUGAAGCCCAUAUGUUCCUGAUUAAGAGCUGGCUGGCCUCAGAGCACUCCCAGAACUAGCUUAAAGUGACAGGCUUUGCUGAAAUCCAAAGGGACAAAAGAGUAGUUUUAUGUUUGUGUGUUUGUUUUUAAUGCCCUGGAGCUCCUGCUGGUGACAGGAGAGACAGACAGGCUGCACCUUUCUCUAACUGGGGUUCCUUUCUGGCCCCAGGAUCUCUCUUGCGGUCGCACUAGUGUGGAAUUCUCGGGUGUCAAGG
# B2: ENSMUSG00000061578.337|Ksr2|72:76 (ssRNA)
# RNA: GGGAGUUCUACAGUCCGACGAUCGCUUCGAUAUCCGCAUGCUAACCAGUCACCUGCCUCCCAGGGUUCUGCCUUGCCCUUAAGCUAGGGUCCUUCAAGCAUCCACAGACUUAGACACACGUGGUAACAUGCUUGUAAUCCUGGCACUCUGGAGGCUGAGGCAGGAGGAUAACAAGUCUAGACUAUAUAUGAUUUCUGAGGGUCUGUUAGUGAAUAAGUACCUGGAUGACAUGGGACAAGUCCCAGCCUUCCCUGCUCCUGCGCUGCUCUUCCUCUUAUGGGAUAGGGUCUAGGUCAAAUGUCACUCUUGCGGUCGCACUAGUGUGGAAUUCUCGGGUGUCAAGG
# B3: ENSMUSG00000061578.1309|Ksr2 (ssRNA)
# RNA: GGGAGUUCUACAGUCCGACGAUCGCUUCGAUAUCCGCAUGCUAUCUGCACCCAACUGAAUCUCCCACCCUCAAGUGUACCUCUCAGGAUAUCCCCAGGCACACGAAGAUGGAAUGGAAAGCCAGUGGGUAUCUCCCACCCACUUAGAUGCUGAUGGCCUGGGACUAUAAACAGGGACAGUUGGGUCUCCUAAGGAAUAGCUUCCAGGUCCAGGAUGCUGGCAUCUCCCAGAGAGAACUCCAUCCCCUGACCACCAAGGCCUUUGUAGAAGCAGGAAUCUCUUCCUCCUGUCCCACAGCCCCCACUCUUGCGGUCGCACUAGUGUGGAAUUCUCGGGUGUCAAGG
# B4: ENSMUSG00000029636.197|Wasf3 (ssRNA)
# RNA: GGGAGUUCUACAGUCCGACGAUCGCUUCGAUAUCCGCAUGCUAGACUUCCCCUCUCCUGCCCUGAUCCUUUUUACCAAAUGGCGAUUCCAUAGUCCUGGCUGAGGCAGGGGCUCAAAGUCCAGUGUCUGCUUUGCAAUUCUGGAAGGACAGCUGCUUAUUUAAAUAAGUCUGUGAUAUCCGCAGGCUUGGGUUACAGGGAGGACCUUGCAGAGGGACCAGGACACUGCCUUCCCUUAGGUGCAUUAUUUACGUGGCCUGCAGCUCUUAAUAUCUCUCACUGUUUAUGAAAAGAAAGAUUCAGACUCUUGCGGUCGCACUAGUGUGGAAUUCUCGGGUGUCAAGG
# B5: ENSMUSG00000029636.77|Wasf3 (ssRNA)
# RNA: GGGAGUUCUACAGUCCGACGAUCGCUUCGAUAUCCGCAUGCUAAAGAUCACUGGCUGUGUGUCUCAGUGAUGUCUUCCAACCAGUGGGUGAUACGUUUUCCUGUUUCUUCCCUUUGCAAAUUGAAUUCCAGGUAGAUAUGGUUGUAGAGGGGAAAGUUUAACAAAUCAGAAUGAAAUGUUUGUCUGUUUGCACACUGGGCCUGGUGGCCUCCAAGGAAAUGUGUACGAUCGUUUGCUUUCUCUAUCUUGGCGCUUGCAACCGAGAGCGGCCAUUUUUAUGAGGGGAGCCCUGUGGGUACUCAUCUCUUGCGGUCGCACUAGUGUGGAAUUCUCGGGUGUCAAGG
# B6: ENSMUSG00000090935.714|Synj2bp (ssRNA)
# RNA: GGGAGUUCUACAGUCCGACGAUCGCUUCGAUAUCCGCAUGCUAAGAGCUCUGCUCUCUGAGCAUCUGCCCCAGAUACAGAGGCAGAGUAUGAAGUGGAACAUUGUUUUAUUCCUAGGUGCUCAGGACAGACUGAUCAACCUCCAGUAACAUAUGUGGUUAGUAAGUGCUUCAGCUUGUGUAGCCAUUAAUAACCAAGUCAUAGGAUUGUGAAUCUAAAAUACUCCUGGGUAAAAUUUGUAUUAGAAUGGAAAAAAAAAUGAGGGUCAGAAAGGUGAGCUAACUUCAAGUUAGAUACUCCCCUCCUCUUGCGGUCGCACUAGUGUGGAAUUCUCGGGUGUCAAGG
# B7: ENSMUSG00000061578.632|Ksr2|56:60;95:99 (ssRNA)
# RNA: GGGAGUUCUACAGUCCGACGAUCGCUUCGAUAUCCGCAUGCUAUAGAGGGGACGGACAGCUCCCUGACCCUGGAUGGCCAGGAAUGGUGCUAGCUAGGCACACAGCCAAGCCCUUGAGGCUACUGUGAGUUAUGAGAACACACCAACCCUCAGCCCACAGACUGCAUAUGCCCCAGGACAGCUGUGAAGGUGACCCAAUACAAAAUCGUAAACUAACUUAAAACCAUUAAGGGUUUUUGUUUUGUUGUUGUUUGCUGGCUUUUUGUUUUUUGGGUUGGUUUUCUUUUUCUUUCUUUCUUUUUUCUCUUGCGGUCGCACUAGUGUGGAAUUCUCGGGUGUCAAGG
# B8: ENSMUSG00000029636.428|Wasf3 (ssRNA)
# RNA: GGGAGUUCUACAGUCCGACGAUCGCUUCGAUAUCCGCAUGCUAGUGGAUGGGUGGGUGGAUACAUGGAUGAGUGGAUGGGUGGAUUGGUGGGUGAGUGGAUAGGUGAAUGGAUGAUAGGUGGUGGAUGGUUGAGUGGGUGGAUUCAUGAUGGAUGGAUGGAUGGAUGGAUGGAUGGAUGGAUGGAUGAGUGGAUGGAUAAUAGGUUGAUGGGUGGAUAGGUAGAUGAGUGAAUAGAUAGAUAUAGAUCAGUGGGAGGAUUGGAAAGUAGGUGAAUGAAUGGAUGGCAGAUAGAUGGAUCAAUUCUCUUGCGGUCGCACUAGUGUGGAAUUCUCGGGUGUCAAGG
# B9: ENSMUSG00000029636.430|Wasf3 (ssRNA)
# RNA: GGGAGUUCUACAGUCCGACGAUCGCUUCGAUAUCCGCAUGCUAGUGGAUACAUGGAUGAGUGGAUGGGUGGAUUGGUGGGUGAGUGGAUAGGUGAAUGGAUGAUAGGUGGUGGAUGGUUGAGUGGGUGGAUUCAUGAUGGAUGGAUGGAUGGAUGGAUGGAUGGAUGGAUGGAUGAGUGGAUGGAUAAUAGGUUGAUGGGUGGAUAGGUAGAUGAGUGAAUAGAUAGAUAUAGAUCAGUGGGAGGAUUGGAAAGUAGGUGAAUGAAUGGAUGGCAGAUAGAUGGAUCAAUUACAGAUGGAUGGCUCUUGCGGUCGCACUAGUGUGGAAUUCUCGGGUGUCAAGG
# B10: ENSMUSG00000029636.427|Wasf3 (ssRNA)
# RNA: GGGAGUUCUACAGUCCGACGAUCGCUUCGAUAUCCGCAUGCUAAGCUAGGUGGAUGGGUGGGUGGAUACAUGGAUGAGUGGAUGGGUGGAUUGGUGGGUGAGUGGAUAGGUGAAUGGAUGAUAGGUGGUGGAUGGUUGAGUGGGUGGAUUCAUGAUGGAUGGAUGGAUGGAUGGAUGGAUGGAUGGAUGGAUGAGUGGAUGGAUAAUAGGUUGAUGGGUGGAUAGGUAGAUGAGUGAAUAGAUAGAUAUAGAUCAGUGGGAGGAUUGGAAAGUAGGUGAAUGAAUGGAUGGCAGAUAGAUGGACUCUUGCGGUCGCACUAGUGUGGAAUUCUCGGGUGUCAAGG
# Molecular target: TDP-43 (Homo sapiens, UniProt Q13148 1-414)
# Assay: RNA Bind-n-Seq with designed 260-mer pool; 25 mM Tris-HCl, 150 mM KCl, 3 mM MgCl2, BSA (printed 500 mg/mL), 20 units/mL SUPERase IN; pH not stated; 500 nM RNA pool, 1 h, 4 C; TDP-43 5, 50, 500 nM; high values mean tight binding
# Conditions: protein: recombinant; tags: SBP (GST cleaved off with PreScission; pGEX-GST-SBP)
# How it was run: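 An in vitro-transcribed pool of 260-nt 3′ UTR oligos (500 nM) was incubated for 1 h at 4 °C with recombinant SBP-tagged TDP-43 at 5, 50 or 500 nM held on streptavidin beads. The buffer contained 25 mM Tris-HCl, 150 mM KCl, 3 mM MgCl2, BSA and SUPERase IN. Biotin-eluted bound RNA was sequenced, and binding, R, is each oligo's normalized read abundance in the bound sample over that in input.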
# Sequence of TDP-43 (Q13148 whole entry): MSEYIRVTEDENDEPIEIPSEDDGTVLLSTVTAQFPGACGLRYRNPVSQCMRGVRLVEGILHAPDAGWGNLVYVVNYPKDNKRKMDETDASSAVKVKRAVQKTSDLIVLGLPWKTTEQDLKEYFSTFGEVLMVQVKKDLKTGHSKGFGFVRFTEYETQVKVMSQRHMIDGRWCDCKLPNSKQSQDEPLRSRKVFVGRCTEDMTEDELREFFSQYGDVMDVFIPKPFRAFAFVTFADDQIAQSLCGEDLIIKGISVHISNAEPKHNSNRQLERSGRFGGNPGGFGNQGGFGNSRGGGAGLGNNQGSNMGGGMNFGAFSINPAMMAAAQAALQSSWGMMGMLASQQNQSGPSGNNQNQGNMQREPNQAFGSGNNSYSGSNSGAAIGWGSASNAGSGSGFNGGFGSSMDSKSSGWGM
row,Binder,binding signal
1,B1,3.92 R (bound/input frequency ratio)
2,B2,0.335 R (bound/input frequency ratio)
3,B3,0.602 R (bound/input frequency ratio)
4,B4,0.304 R (bound/input frequency ratio)
5,B5,4.99 R (bound/input frequency ratio)
6,B6,1.22 R (bound/input frequency ratio)
7,B7,0.54 R (bound/input frequency ratio)
8,B8,8.28 R (bound/input frequency ratio)
9,B9,4.31 R (bound/input frequency ratio)
10,B10,4.15 R (bound/input frequency ratio)
